Experimental data from PubChem BioAssay AID1159606 (Sanford-Burnham Center for Chemical Genomics, 2016).
About 7,300 (2%) of roughly 360,000 compounds were called active. The entries come from a sample that favours actives as a whole. A number with no mark means an inactive call. Rule as the data show it: active = inhibition above about 50%; inactive = the rest.

assay: inhibitors of TWEAK-Fn14 signaling, primary screen, luciferase reporter cells, uHTS (AID 1159606); conditions: TWEAK-stimulated Fn14 reporter cells, luciferase luminescence, 8 h; at 10 µM; active compounds read high

| SMILES | inhibition |
| --- | --- |
| COc1ccc(CCNC(=O)c2ccccc2-c2ccccc2C(=O)O)cc1OC | 4.96% |
| COc1ccc(C(=O)OCC(=O)Nc2cccc(C(C)=O)c2)cc1OC | 11.4% |
| CC(C)(C)c1nc2ccccc2c(=O)n1N1C(=O)c2ccccc2C1=O | 20.8% |
| CC[C@H]1CN2CCc3cc(OC)c(OC)cc3[C@@H]2C[C@@H]1C[C@H]1NCCc2cc(OC)c(OC)cc21 | 98% (active) |
| N#Cc1ccccc1CN1C(=O)S/C(=C/c2cccn2-c2cccc(C(=O)O)c2)C1=O | 0.32% |
| CNS(=O)(=O)c1cccc(C(=O)NCC2CCCCC2)c1 | -15.5% |
| Cc1c(Cl)c([N+](=O)[O-])nn1CC(=O)NCC1CCCO1 (stereo not drawn) | 12.8% |
| CC(=O)N1C(C)c2ccccc2C(C)(C)CC12CCCCC2 (stereo not drawn) | -11.4% |
| Cc1ccc(-c2noc(CSc3nnc(-c4ccncc4)n3-c3ccc(F)cc3)n2)cc1 | 1% |
| Cc1cccc(N2CCN(C(=O)COCc3cc(-c4ccc5c(c4)OCO5)on3)CC2)c1C | -13.9% |
| O=C(C1CCN(S(=O)(=O)c2ccc(Br)s2)CC1)N1CCN(c2ccccc2)CC1 | 35.1% |
| COc1cccc(CC2(CO)CCCN(CC3=Cc4cc(OC)ccc4OC3)C2)c1 (stereo not drawn) | 37.8% |
| O=C(Cc1ccc(Cl)cc1)NCc1nc(-c2ccccc2)no1 | -18% |
| CC1(C)C2CCC1(C)C(OC(=O)c1ccc(O)cc1)C2 (stereo not drawn) | 16.2% |
| CCCCCn1nnnc1-c1nc2cc3ccccc3cc2[nH]c1=O | -12.3% |
| Cc1sc(NC(=S)NC(=O)c2cccs2)nc1-c1ccc(CC(C)C)cc1 | -5.35% |
| CN1OC[C@@H]2CN(S(=O)(=O)c3cccc(C(F)(F)F)c3)[C@H](c3ccc(-c4cc5ccccc5o4)cc3)C[C@@H]21 | 62.2% (active) |
| CC(Sc1ncnc2c1cnn2-c1ccccc1)C(=O)Nc1ccc(N2CCOCC2)cc1 (stereo not drawn) | -20.4% |
| CC1CN(c2cc(=O)n(Cc3ccc(F)cc3)c(=O)[nH]2)CC(C)O1 (stereo not drawn) | -5.29% |
| Clc1cccc(N=C2NN=C(c3ccc4c(c3)OCCO4)CS2)c1 | 84.4% (active) |
| O=C(COC(=O)c1ccccn1)NNC(=O)c1ccc([N+](=O)[O-])cc1 | -4.89% |
| COC(=O)[C@]12CCCCC=C1N(Cc1ccccc1)C(=O)[C@H](CC(=O)NCc1ccc(C)o1)C2 | 9.51% |
| CCCCn1c(N)c(N(Cc2ccccc2OC)C(=O)COc2cc(C)ccc2Cl)c(=O)[nH]c1=O | -6.52% |
| COc1ccc(Cc2nnc(SCC(=O)N(c3ccccc3)C(C)C)n(N)c2=O)cc1 | 4.78% |

| SMILES | inhibition |
| --- | --- |
| C/C(=N/NC(=O)CCc1ccccc1)c1ccco1 | -10.4% |
| O=C(NCc1cccnc1)c1ccc2nc([C@@H]3O[C@H](CO)[C@H](O)[C@H](O)[C@H]3O)[nH]c2c1 | 13.3% |
| CC1CCc2sc3nc(N4CCN(CCO)CC4)n4ncnc4c3c2C1 (stereo not drawn) | -63.4% |
| COC(=O)c1ccccc1NC(=O)CSc1n[nH]c(-c2ccncc2)n1 | -4.67% |
| COc1ccc(C(=O)/C=C/Nc2ccccn2)cc1 | 97.4% (active) |
| Cc1ccc(S(=O)(=O)N2CCC(=O)N([C@H](COCc3ccccc3)Cc3ccccc3)CC2)cc1 | 1.7% |
| NS(=O)(=O)c1ccc2nc(NC(=O)C3=COCCO3)sc2c1 | 24.4% |
| O=c1[nH][nH]c2c1[C@H](c1ccc(Cl)cc1)O[C@H](CCc1ccccc1)C2 | 9.82% |
| CCn1c(/C=C/c2ccc([N+](=O)[O-])o2)nc2ccccc2c1=O | 63.4% (active) |
| CCNc1nc(SCCOc2ccccc2)nc(N(C)C)n1 | -28.5% |
| COc1ccc(/C=N/Nc2ncnc3sc4c(c23)CCCC4)cc1O | 91.4% (active) |
| O=S(=O)(c1ccc(F)cc1)N1CCN=C1SCc1cccc(F)c1 | -11.2% |
| C(#CCN1CCOCC1)CCCN1CCOCC1 | -1.19% |
| CC(C)C(C(=O)NC1CCCCC1)N(CC1CCCO1)C(=O)CNS(=O)(=O)c1ccc(F)cc1 (stereo not drawn) | 8.87% |
| CCn1c(N)c(Br)c(=O)[nH]c1=O | 9.55% |
| Fc1ccc2[nH]c3c(N4CCSCC4)ncnc3c2c1 | 77.1% (active) |
| O=C(CN1CCOC1=O)N1CCCC(Nc2ccc(F)c(F)c2)C1 (stereo not drawn) | -4.67% |
| Cn1c2c(c(=O)n(C)c1=O)C(c1cccc([N+](=O)[O-])c1)Nc1ccccc1O2 (stereo not drawn) | -3.73% |
| CCOC(=O)c1cc(C)sc1NC(=O)C1CCC1 | 13.5% |
| CCN(CC)C(=O)c1nc[nH]c1C(=O)N(C)Cc1ccccc1 | 6.48% |
| O=C(NNc1ccccc1Cl)C(O)(c1cccc(C(F)(F)F)c1)c1cccc(C(F)(F)F)c1 | 74.5% (active) |
| COc1cccc(/C=C(/CC(=O)Nc2ccc(N3CCOCC3)cc2)c2nc3ccccc3s2)c1 | 62.8% (active) |
| CC1(C)OC(=O)C2=C(C[C@@H](C3CC3)O[C@H]2c2ccc(Cl)cc2)O1 | 7.97% |
| CCc1ccc(NC(=O)Nc2ccncc2)cc1 | -5.44% |

| SMILES | inhibition |
| --- | --- |
| Cc1ccc(-c2c[n+](=O)c3c(n2[O-])CCC3)cc1 | -2.42% |
| Cc1cc(=O)c2ccc(NC(=O)c3ccccc3)cc2[nH]1 | -10.3% |
| O=C(Nc1ccc2c(c1)OCCO2)C(C1CC1)N1CCC(Cc2ccccc2)CC1 (stereo not drawn) | -6.47% |
| CN(C)c1ccc2c(=O)[nH][nH]c(=O)c2c1 | -6.35% |
| COCCCNc1nc2ccccc2nc1NS(=O)(=O)c1ccc(F)cc1 | 19.1% |
| CCn1cc(CN2CCCC(CNS(=O)(=O)Cc3ccccc3)C2)cn1 (stereo not drawn) | 1.85% |
| Cc1ccc(S(=O)(=O)N(C)c2ccc(OCC(=O)OCC(=O)N(CC#N)c3ccccc3)cc2)cc1 | -12% |
| O=C(Nc1nnc(C2CC2)s1)c1ccccn1 | 65.5% (active) |
| Cc1cc(C(=O)COc2ccccc2[N+](=O)[O-])c(C)n1-c1cccc(S(=O)(=O)N2CCOCC2)c1 | 82.7% (active) |
| CC(C)C[C@@H](N)c1nnc(SCC(=O)c2ccc(Cl)cc2)o1 | 58.5% (active) |
| Cc1ccc(-n2ncc3c(N4CCN(c5ccc(F)cc5)CC4)ncnc32)c(C)c1 | 73% (active) |
| CC(Oc1ccc2c(-c3ccccc3)cc(=O)oc2c1)C(=O)NC(Cc1c[nH]c2ccccc12)C(=O)O (stereo not drawn) | -2.3% |
| CCN(CC)S(=O)(=O)c1ccc(C(=O)N2CCN(C3=NS(=O)(=O)c4ccccc43)CC2)cc1 | -0.95% |
| CN1C(CC(=O)Nc2ccc(Br)cc2)c2ccccc2CC1(C)C (stereo not drawn) | 12.1% |
| CC(=O)Nc1ccc(C(=O)CSc2nnc(Cc3ccccc3)o2)cc1 | -13.6% |
| CC[C@@H]1Cc2cc(O)ccc2C2=C1c1ccc(O)cc1C[C@H]2CC | 77% (active) |
| COc1ccc(C(=O)Nc2cc(S(=O)(=O)N3CCCC3)ccc2Cl)cc1 | -16% |
| O=C(Nc1nnc(COc2ccccc2)s1)Nc1ccccc1F | 62.4% (active) |
| NC(=O)Nc1ccccc1C(=O)NCCc1ccccc1 | 11.8% |
| O=S(=O)(Nc1ccccc1N1CCOCC1)c1ccc(Cl)s1 | 4.55% |
| Cc1cc(Br)cn2c(Cc3ccccc3C(F)(F)F)c(-c3ccc(Cl)cc3)nc12 | 26.9% |
| CC(=O)Nc1cccc(-c2cc(NC=O)c3ncc(-c4ccc(F)c(Cl)c4)n3c2)c1 | 82.2% (active) |
| COCCc1nn2c(=O)cc(COC(=O)c3cc(OC)c(OC)c(OC)c3)nc2s1 | 2.03% |
| CCCCC(=O)Nc1c2c(nn1-c1ccc([N+](=O)[O-])cc1)CS(=O)(=O)C2 | -8.65% |

| SMILES | inhibition |
| --- | --- |
| Cc1ccc(NS(=O)(=O)c2cc3c(cc2Br)NC(=O)CO3)cc1C | 19.6% |
| COc1cccc(-c2cnc3c(NC(C)=O)cc(-c4cccc(NC(C)=O)c4)cn23)c1 | -0.58% |
| CC(C)(O)C1=C[N+](=O)CC=C1 | 13.1% |
| COc1ccc(C(=O)CSc2n[nH]c(N)n2)cc1 | -14.2% |
| O=C(NCC1CCC(C(=O)O)CC1)OCc1ccccc1 (stereo not drawn) | 3.36% |
| COc1ccc(N2CCN(C(=O)CNS(=O)(=O)c3ccc(C)c(C)c3)CC2)cc1 | 4.34% |
| COCCN(C(=O)CC1CCCCC1)c1c(N)n(CC(C)C)c(=O)[nH]c1=O | 19.1% |
| O=c1ccc2c(-c3ccccc3S(=O)(=O)O)c3ccc(O)c(O)c3oc-2c1O | 78% (active) |
| CCc1nccn1CCC(=O)N1CCCC(N2CCN(c3ccccc3F)CC2)C1 (stereo not drawn) | -3.5% |
| CC(=O)c1sc(N/N=C/c2ccc(C(C)C)cc2)nc1C | -16.6% |
| CCOC(=O)c1c(-c2ccccc2)csc1NC(=S)NC(=O)c1ccccc1 | 57.9% (active) |
| Cc1ccc(NC(=O)N2CCSc3ccccc32)cc1 | -12.4% |
| O=C(Nc1ccccc1)Nc1nnc(COc2ccccc2F)s1 | -8.31% |
| COc1cc(SC)ccc1C(=O)Nc1nc(C)cs1 | 102% (active) |
| CCN(CC)C(=O)CC1(c2ccccc2OC)CCOC(C(C)C)C1 (stereo not drawn) | -4.31% |
| Cc1ccccc1S(=O)(=O)N1[C@@H](c2cccc(Cl)c2)C(C(=O)OC(C)(C)C)=CC[C@H]1c1ccc(Cl)cc1 | -24.3% |
| CCN(CC)S(=O)(=O)c1cccc(C(=O)NCC(=O)OCC(=O)NCc2ccccc2)c1 | 0.62% |
| CC(=O)N1CCN(S(=O)(=O)c2c(F)cc(F)c(Cl)c2F)CC1 | -11.6% |
| COc1ccccc1OCc1nc2ccccc2s1 | 72.9% (active) |
| Cc1n[nH]c(=O)c2c(NC(=O)COC(=O)c3ncc(Cl)c(Cl)c3Cl)oc(C)c12 | -5.62% |
| O=C(/C=C/c1ccc(Cl)c([N+](=O)[O-])c1)c1ccc(O)cc1 | 84.1% (active) |
